Data: PubChem BioAssay (NCI)
Where “and” joins values, the source holds several entries; their conditions need not be identical. Identical values can stand only once. This is part of a sample that, as a whole, favours compounds with a hit. Of some 79,000 tested, about 15% had one in any assay. Calls of active or inactive are those of the source. No stated cut-off is given here; in the data, active means growth inhibition above about 70%; inactive means the rest.

Tests used:
[1] = NCI Yeast Anticancer Drug Screen. Data for the rad50 strain (AID 155);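 further: 0% = growth of vehicle-only cultures of the same strain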; conditions: S. cerevisiae rad50 strain growth inhibition, stronger effect = higher value; at 50.0 µM unless noted
Method in brief: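 Cells are treated with compound, grown, and their growth is then scored against vehicle-only cultures of the same repair-deficient yeast strain.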

[2] = NCI Yeast Anticancer Drug Screen. Data for the mec2-1 strain (AID 157); conditions: S. cerevisiae mec2-1 strain, stronger effect = higher value; at 50.0 µM unless noted
Method in brief: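 Vehicle-treated cultures served as reference for growth inhibition of compound-exposed mec2-1 yeast.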

[3] = NCI Yeast Anticancer Drug Screen. Data for the sgs1 mgt1 strain (AID 161);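 further: 0% = growth of cultures given vehicle only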; conditions: S. cerevisiae sgs1 mgt1 strain, stronger effect = higher value; at 50.0 µM unless noted
Method in brief: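 Mutant yeast exposed to compound; growth scored against vehicle-only wells.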

[4] = NCI Yeast Anticancer Drug Screen. Data for the cln2 rad14 strain (AID 165);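 further: 0% = growth equal to vehicle treated cultures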; conditions: S. cerevisiae cln2 rad14 strain, stronger effect = higher value; at 50.0 µM unless noted
Method in brief: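 Each compound was tested on cln2 rad14 yeast. Inhibition of growth was calculated against vehicle-exposed controls.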

[5] = NCI Yeast Anticancer Drug Screen. Data for the bub3 strain (AID 167); conditions: S. cerevisiae bub3 mutant strain, stronger effect = higher value; at 50.0 µM unless noted
Method in brief: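 Part of a panel of yeast mutants defective in DNA damage repair or cell cycle regulation. Each strain is grown with compound, and inhibition is calculated relative to solvent-treated cultures.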

[6] = NCI Yeast Anticancer Drug Screen. Data for the mlh1 rad18 strain (AID 175); conditions: S. cerevisiae mlh1 rad18 strain growth inhibition, stronger effect = higher value; at 50.0 µM unless noted
Method in brief: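 Vehicle-treated cultures served as the reference for growth inhibition in a yeast strain carrying DNA damage repair alterations exposed to each compound.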

Measured: growth inhibition

O=C1CN(c2ccccc2)C(=O)CN1NCNN1CC(=O)N(c2ccccc2)CC1=O
inactive: [1] -27.4% | [2] 2.1% | [3] -1.5% | [4] 4.35% | [5] -10% | [6] -5%

O=C1C(=O)c2ccccc2C(O)=C1C1CCCCC1
inactive: [1] 44.4% | [2] 2.15% | [3] 24.3% | [4] 5.55% | [5] 18.1% | [6] 26.9%

C/C=C\c1noc2c1C(=O)OC(C)C2 (centres undefined)
inactive: [1] 49.4% | [2] 23.4% | [3] 40.4% | [4] 14.2% | [5] 22.4% | [6] 17.6%

O=C1c2c(ccc3c2CCCC3)CC1Cc1ccc2c(c1)CCCC2 (centres undefined)
inactive: [1] -22% | [2] -15.2% | [3] -18.8% | [4] -25.1% | [5] -17.4% | [6] -37.7%

CSc1nc(SC)c2cnn(CC3CO3)c2n1 (centres undefined)
inactive: [1] 44.2% | [2] -15.2% | [3] 60.8% | [4] 11.1% | [5] -20.1% | [6] 39.5%

COC1OC(COC(=O)c2ccc([N+](=O)[O-])cc2)C2SC12 (centres undefined)
inactive: [1] 9.5% | [2] -9.1% | [3] 1.8% | [4] -27.6% | [5] 6.7% | [6] 2.65%

CCC(/C=C/c1ccc(C)cc1)=N\NC(=O)c1ccccc1
inactive: [1] -0.25% | [2] -2.3% | [3] -1.1% | [4] 19.2% | [5] 3.35% | [6] 3.05%

CSc1nc(N)c(I)c(Cl)n1
inactive: [1] 7.8% | [2] 3.65% | [3] 6.9% | [4] 2.4% | [5] -14.6% | [6] -2.6%

CCOC(=O)/N=N/C(C)(C)OC(C)=O
inactive: [1] -10.5% | [2] 9.25% | [3] -8.1% | [4] -39.7% | [5] -20.4% | [6] -21.1%

CC(C)=C1C2C(C13C(=O)OC(C)(C)OC3=O)C2(C)C (centres undefined)
inactive: [1] -10.5% | [2] -16.9% | [3] -11.6% | [4] 7.9% | [5] -21.6% | [6] -9.2%

CCOc1ccccc1N1CCN(CC(O)CSc2ccccc2)CC1 (centres undefined)
inactive: [1] 1.3% | [2] -9.25% | [3] -6.2% | [4] -33.6% | [5] 4.95% | [6] -2.65%

CCN(CC)CCCC(C)NCC1C(O)CCC2CN3CCc4c([nH]c5ccccc45)C3CC21 (centres undefined)
inactive: [1] 23.8% | [2] 9.45% | [3] 25.2% | [4] 23.6% | [5] 18.6% | [6] 25.1%

CCCCOC(c1ccccc1)c1ccccc1
inactive: [1] -19.8% | [2] -18.6% | [3] -11.8% | [4] -17.8% | [5] -4.25% | [6] 1.95%

CCOC(=O)COc1ccc(OC)c2c1C(=O)CCC2
inactive: [1] 21.1% | [2] 16.7% | [3] 6.15% | [4] 29.2% | [5] 10% | [6] 15%

O=[N+]([O-])c1ccc(S/N=C\c2ccccc2)c([N+](=O)[O-])c1
inactive: [1] -9.95% | [2] 13.7% | [3] 0.25% | [4] 14.6% | [5] 7.2% | [6] 8.55%

CCO/C(C)=N\OC(=O)C(F)(F)F
inactive: [1] -0.1% | [2] -15.3% | [3] 6.55% | [4] -15.6% | [5] 1.35% | [6] -8.4%

CCCSc1nc(C(=O)O)cc(=O)[nH]1
inactive: [1] -8.9% | [2] -13.8% | [3] -4.8% | [4] -44.2% | [5] -5.1% | [6] -8.15%

O=C(O)C1(C(=O)O)CCCCC1.[NH2-].[NH2-].[Pt+2]
inactive: [1] 2.65% | [2] 17.5% | [3] 1.6% | [4] 22.2% | [5] 7.6% | [6] 15.8%

Cc1ccc(S(=O)(=O)NC(CCC(=O)N2CCOCC2)C(=O)O)cc1 (centres undefined)
inactive: [1] -18.1% | [2] -4% | [3] 7.15% | [4] -57.9% | [5] 24.8% | [6] 8.6%

CCCCC(C)(C)SCCC(=O)O
inactive: [1] 11.2% | [2] -7.25% | [3] 14.9% | [4] 10.9% | [5] 5.6% | [6] -5.35%

C[C@H](C(=O)O)C(=O)NC(=O)N(Cc1ccccc1)N=O
inactive: [1] -24% | [2] -24.6% | [3] -26.8% | [4] 14.3% | [5] -1.25% | [6] -8.3%

CSc1ccc(Nc2cc(=O)[nH]c(=O)[nH]2)cc1
inactive: [1] 14.6% | [2] 8.75% | [3] 18.1% | [4] 2.3% | [5] 3.7% | [6] -10.9%

ClC(Cl)CN(Cc1ccccc1)c1ncc[nH]1
inactive: [1] 22.5% | [2] 6.25% | [3] 28% | [4] -59.2% | [5] 8.05% | [6] 17.6%

CC(C)COC(=O)c1ccccc1
inactive: [1] 35% | [2] 7.95% | [3] 20.1% | [4] -18.4% | [5] -9.6% | [6] 3.6%

CCN(CC)N=Nc1ccc(C(=O)O)cc1
inactive: [1] 9.55% | [2] 1.7% | [3] -10.1% | [4] -8.8% | [5] 5.85% | [6] -2%

CC1CCC2(C(=O)O)CCC3(C)C(=CCC4C5(C)CCC(O)C(C)(C)C5CCC43C)C2C1C (centres undefined)
inactive: [1] 12.8% and 11.4% | [2] 11.3% and 0.15% | [3] 12.3% and -9.2% | [4] 0.45% and 16.4% | [5] 5.8% and -7.4% | [6] 14.4% and 0.85%

CC(C)(C)OC(=O)NNS(=O)(=O)CCC(NC(=O)OCc1ccccc1)C(=O)OCc1ccccc1 (centres undefined)
active: [2] 93.2% | [4] 86.5% | [5] 94.5% | [6] 95.6%
inactive: [1] 46.7% | [3] 51.1%

Cc1ccc2nc(NC(=O)C(=O)C(C#N)c3nc4ccccc4s3)sc2c1 (centres undefined)
inactive: [1] 11.2% | [2] 1.75% | [3] 19.7% | [4] 25.6% | [5] 18.5% | [6] 19.2%

S=C1NCN2CCN(CC2)CNC(=S)C(=S)NCN2CCN(CC2)CNC1=S
inactive: [1] 39.2% | [2] 40.6% | [3] 13% | [4] 55.8% | [5] 48.9% | [6] 57.6%

CC12CCC(=O)C=C1CCCC2=O (centres undefined)
inactive: [1] -7.6% | [2] -12.3% | [3] -11.6% | [4] -14.7% | [5] -7.75% | [6] -3.4%

O=C(NCCCOC(=O)CCCCCCCCC(=O)OCCCNC(=O)NC(=O)c1c[nH]c(=O)[nH]c1=O)NC(=O)c1c[nH]c(=O)[nH]c1=O
inactive: [1] -11.5% | [2] -18.6% | [3] -7.85% | [4] 8.3% | [5] 6.05% | [6] -14.9%

N#CC1CC2CC1C1OC21 (centres undefined)
inactive: [1] -15.4% | [2] -10.3% | [3] -14.1% | [4] 9.35% | [5] -2.25% | [6] -5.9%

CCOc1ccc(N=Nc2c(O)n(-c3ccc(Cl)cc3)c(=S)n(-c3ccccc3)c2=O)cc1
inactive: [1] -15.2% | [2] 2.5% | [3] 7.85% | [4] -0.15% | [5] 32.5% | [6] 26.4%

COCCN(CCOC)C(=O)Nc1ccc(Cl)cc1
inactive: [1] 4.6% | [2] 5.5% | [3] 10.4% | [4] 4.5% | [5] 0.8% | [6] 9.75%

O=C1Nc2cc(Br)ccc2C1=O
inactive: [1] 7.5% | [2] 23.1% | [3] 2% | [4] 11.8% | [5] 10.4% | [6] 15.2%

Cc1cc([N+](=O)[O-])c(Nc2ccc(C)c(Cl)c2)c([N+](=O)[O-])c1
inactive: [1] 8.15% | [2] 36.7% | [3] 29.6% | [4] -8.05% | [5] 52.1% | [6] 33.6%

Cc1c(Cl)cc(Cl)c2c1C(=O)CC(C)O2 (centres undefined)
inactive: [1] 20.4% | [2] 7.4% | [3] -0.4% | [4] -17.2% | [5] -14.5% | [6] 18.8%

Cn1cnc2nc(Cl)nc(N)c21
inactive: [1] 0% | [2] -4.15% | [3] 6.05% | [4] -16.6% | [5] 7.75% | [6] -9.4%

COc1ccc(-c2nc(N)c3ncn(C4OC(CO)C(O)C4O)c3n2)cc1 (centres undefined)
inactive: [1] -13.2% | [2] -23.9% | [3] -7.15% | [4] -12.2% | [5] -27.1% | [6] 15.4%
